# Experimental data: PMC13494018
# Unmarked numbers belong to inactive results. How the calls were made is not given here.
# B1: d1r8_design_ppi_832_dldesign_0_cycle0_af2pred (protein)
# chain: AAEAAALKAQIEAAIAQMREETRRAAERDVEEGGRVASAATQQITKLVSQLAKVDPAAGAEAMALLTEAMREVQAYLDAERAARA
# B2: d1r8_design_ppi_824_dldesign_0_cycle1_af2pred (protein)
# chain: AEAERRRAEVLALFDEAVAAGSPELARAAAERAAELNPERAEDIRQQGEIAAALMPFSPRAARALMRTVAA
# B3: d1r8_design_ppi_401_dldesign_0_cycle1_af2pred (protein)
# chain: MEKVEKAKKGLEQATELAKAMVPEKAEEFEKIRKEGVEEAKKAAGDPEKAAEILAKARNEILRNGIKAAMAAAKAAA
# B4: d1r8_design_ppi_679_dldesign_0_cycle0_af2pred (protein)
# chain: AEAQKLLEKAKKLAEEAKKIAKESGDEEAKRIAEGAKKMAELAKAALAAGDSAAAMQAYLAGVKTLYEAAKEEAKRKA
# B5: d1r8_design_ppi_296_dldesign_0_cycle1_af2pred (protein)
# chain: SAAAKAAAEAAKQRVDGLAQMAIASPALLPHMEAMAKRAAAAVAALDPALGAEVEKYAKEQMAKAKAAVAAAAAAA
# B6: d1r8_design_ppi_356_dldesign_0_cycle1_af2pred (protein)
# chain: VLEAVSAALSLAEEAAELDPRAGHALLTYANAVWNPATLEKGRKTAREKAKEFKKRAEEEDGERARKAAELLEKAIEEAEKLLKEA
# B7: d1r8_design_ppi_443_dldesign_0_cycle0_af2pred (protein)
# chain: SAAAALLARTAAAIVAQTRALVGDAKAAEAQALADAAVAAAKAGDYAKAGALLTELLKLAAEARREKAAAEAAAAA
# B8: d1r8_design_ppi_616_dldesign_0_cycle0_af2pred (protein)
# chain: DAERQAALEEAKKEAERAKKAAEEAIKAAAKDPEAQKKLEEARENLEAALKWAEETNGDVTTWKGVTALARMVLQAAEGIKKKAEA
# B9: d1r8_design_ppi_742_dldesign_0_cycle1_af2pred (protein)
# chain: AAAAAAKAAAAAAAQAALRSLRDLAARAKAAEAAGDPEAAAKYRAAAEQWADIAIASAKQAGTEATVAAEAAALLAA
# B10: d1r8_design_ppi_588_dldesign_0_cycle1_af2pred (protein)
# chain: AAEDKALAAAMAAEAEKVIAEAAKQTPAEANKLAATFAEKAFALAKEHPGAAAALNAAAFKVLTGAMKAIQAQSA
# B11: d1r8_design_ppi_373_dldesign_0_cycle0_af2pred (protein)
# chain: DQETTGNLVLAAAKANAGVEEADKAIEAAEKAAKDPKLKEKAEEAKKLIEEAKKATPEEAKKLLKEAAKLVNEALRAYSA
# B12: d1r8_design_ppi_373_dldesign_0_cycle1_af2pred (protein)
# chain: SEELIKNLLLAASKALAGVESAPEAIKAAEEAAKDPRLKEDAEKAKKLIKAAIKATPEEAAKLLKKAAKLLNDALRKYTS
# B13: d1r8_design_ppi_364_dldesign_0_cycle1_af2pred (protein)
# chain: ALEEAAREARELADETLAAAKAGTINLEELAARFNEAGRLIREVEALGELAEEVGRYVSRKFNEALTALL
# B14: d1r8_design_ppi_443_dldesign_0_cycle1_af2pred (protein)
# chain: SPAAALLARTAAAIAAQTVREVGPARAAELQALADAATAAAEAGDFTTAGELLEELLRLAAEARAEKAAAERAAAA
# B15: d1r8_design_ppi_667_dldesign_0_cycle0_af2pred (protein)
# chain: SAAAAAALAAARATAVAALTAGTGLAPEEAAALAAAMTDDQIFAIANLNAANPAAGQALAANLAAQVRRELA
# B16: d1r8_design_ppi_364_dldesign_0_cycle0_af2pred (protein)
# chain: DLERAAEEAERLAEETLARAAAGEITLEELAEAHRRIGELIERVAASGELAERVARRASRLMNQALTALA
# B17: d1r8_design_ppi_661_dldesign_0_cycle1_af2pred (protein)
# chain: DVVAEARELAARAEEAAERARADPAASQEVVDLFRQAAGYARNALLLAEGTPESQAQAARLLERARRLFEEAERRFRADVAAAA
# B18: d1r8_design_ppi_723_dldesign_0_cycle1_af2pred (protein)
# chain: EEAQKKIKELGEKAAELAKKNVEEGAEALKEAAKLAAKAQPASAEQILKHGEAVAERAKTLSPEEAATLVRNAGKVFAQL
# B19: d1r8_design_ppi_744_dldesign_0_cycle1_af2pred (protein)
# chain: STAEKAVKLVEETAKKGIAEAKADPAKVPAAAKELAKKGKEAAKLIGSTGLAVGIGNLAKTAIAFPEQAPDYFASAAALAKEVAE
# B20: d1r8_design_ppi_791_dldesign_0_cycle0_af2pred (protein)
# chain: SENEKKLEEVKKKLEEAKKAAEEDPKAGAALAIETIELAKKAAEEAKKNGDEKTAEEANKLAHEAMKLAAKALAKAAA
# B21: d1r8_design_ppi_393_dldesign_0_cycle1_af2pred (protein)
# chain: EREELAERLEKAARLLEEGAASDSPGLLAARAWAAANVAPPEWAARLREVSRAALANVEEGRKLAKELAEELRKEAERLRKEL
# B22: d1r8_design_ppi_616_dldesign_0_cycle1_af2pred (protein)
# chain: DAAREAALKEAKEEFEKAEKEAEEAIKAAKDDPEAQKKLKELRESAKAALENAEKTKADVTTYKGVKALARMLLQTAEGVKKAAEA
# B23: d1r8_design_ppi_735_dldesign_0_cycle1_af2pred (protein)
# chain: SEAAEKALKAVEAAIEVVETGTPEEALAATKAAAEVAKKAAEAAGNLGAQIKATADAAVKATAADKAAGLAKLRTLATLLRAYAEA
# B24: d1r8_design_ppi_587_dldesign_0_cycle0_af2pred (protein)
# chain: SEYRREAEELRERVERIEKRMREAKTAEEAREVLREAQRVAAEAARLAVQAAADGADQEVLDEINEVLSRALEVAREASRKARELE
# B25: d1r8_design_ppi_811_dldesign_0_cycle0_af2pred (protein)
# chain: AQEAADQAAFEAAKAGLEKATEAAVGMLEALGEEEAAKEVREFAEKAKKEAEKLTPKEGAELYGKAANEILRRTSQVAAQAVA
# B26: d1r8_design_ppi_716_dldesign_0_cycle1_af2pred (protein)
# chain: AVEAALAEARAVLERAKEAAKRLKEVGTPEEQKLAEELVALGETALKQAEADGTLATARGALAAARLALQGLEGLLERALARRAAAA
# B27: d1r8_design_ppi_780_dldesign_0_cycle1_af2pred (protein)
# chain: AAATLAALTAAFGRLVELGAEAIRANPALAPEVNKLLGTASKAAIAGIRDPSLAEAALKTIEAQLKKVEELLKKAK
# B28: d1r8_design_ppi_566_dldesign_0_cycle1_af2pred (protein)
# chain: MTPEEAREMGERIREAAKRSVEEAVKAIEEAKEKLSPELKPLADRAIELAKRSPEAGANLATTALHIEALS
# B29: d1r8_design_ppi_534_dldesign_0_cycle1_af2pred (protein)
# chain: AAALAAEAAALAQEALANIAEADALAKKADPEIGKIYEEAARHFMRGVSLAQRGDLERAKKEIEEGKKLFEKAKELEKKKKEKE
# B30: d1r8_design_ppi_321_dldesign_0_cycle0_af2pred (protein)
# chain: SAEENKKRLIAAAEAAFKNFSAEAERLEAEGKKEEAAKVYEQLAELLEQMRESAKATAGEEGAKEIEKLLEEAKKKLEEVK
# B31: d1r8_design_ppi_467_dldesign_0_cycle1_af2pred (protein)
# chain: AEAEAAVASLVEFVKAILDAAATQDPRLAPAAEEALALMEAGDFDEAARLFLAAGAAAGPAAAALARAAANAMRLAAEAAAAI
# B32: d1r8_design_ppi_590_dldesign_0_cycle1_af2pred (protein)
# chain: LEEVKKKLKELAELAKSAGKWNPETGKQVVKSLLRVAESEAKRLAGDPEAAEKVKKYGEELAKEAEKEIKEVAAA
# B33: d1r8_design_ppi_314_dldesign_0_cycle1_af2pred (protein)
# chain: ALEEAKKAAEEAKAAAAEARAYFDAAGLTGAGNGFYNNTKKRAEELLKEAEEGSEEEAKKARKELERLKETAEKMLEVAKGVYAAAQA
# B34: d1r8_design_ppi_454_dldesign_0_cycle1_af2pred (protein)
# chain: AAEAQARAEKAEKLMREAVELVKADPTPEAVKEAEKLIAEAAKLATGSAEKHAAANAARALRTRGPEAAEVQAKLFVEMIKT
# B35: d1r8_design_ppi_647_dldesign_0_cycle0_af2pred (protein)
# chain: KEELVKQAESLEKFAKLAAEGASPEAKPLFEKAAEKFRKAAEAAKENPEEGEKLMAEGRKLLAEGMRLEIQLR
# B36: d1r8_design_ppi_811_dldesign_0_cycle1_af2pred (protein)
# chain: AEEEEAERAREEAKESLLAARDTAVGILTAAGLTDKAKEVEKYAEEALKEAEKLTPEEAAKLYGEAANRILTDTIAAASAAVA
# B37: d1r8_design_ppi_543_dldesign_0_cycle0_af2pred (protein)
# chain: AAAQTAHAQAVLDTLIALALRKAAEDPAAARAALESAKLVAEGVKATGDAATGAAAQAKVDAAGAEVAAAAA
# B38: d1r8_design_ppi_790_dldesign_0_cycle0_af2pred (protein)
# chain: AAAAAQAATATAIRSRGTNRMLTRILALPASASEAELRAIVEEEAERARAEMLAAGVSPELAEAAVEHILRIGEQAIAAR
# Biological target: CD276, Q5ZPR3
# Sequence (Q5ZPR3 whole entry): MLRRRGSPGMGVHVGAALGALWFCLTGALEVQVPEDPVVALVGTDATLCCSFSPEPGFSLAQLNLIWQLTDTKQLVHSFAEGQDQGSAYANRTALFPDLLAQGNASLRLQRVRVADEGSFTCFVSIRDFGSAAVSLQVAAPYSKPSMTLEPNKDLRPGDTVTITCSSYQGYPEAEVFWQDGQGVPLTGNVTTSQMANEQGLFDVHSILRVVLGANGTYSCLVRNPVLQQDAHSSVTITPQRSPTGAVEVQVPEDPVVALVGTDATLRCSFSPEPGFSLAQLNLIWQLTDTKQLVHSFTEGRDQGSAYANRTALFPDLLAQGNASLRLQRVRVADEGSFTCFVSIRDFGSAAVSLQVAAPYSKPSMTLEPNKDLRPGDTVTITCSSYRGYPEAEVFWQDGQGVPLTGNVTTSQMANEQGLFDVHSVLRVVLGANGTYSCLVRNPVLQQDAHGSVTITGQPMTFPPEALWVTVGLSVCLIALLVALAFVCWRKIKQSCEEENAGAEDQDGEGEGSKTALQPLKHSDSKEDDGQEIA
row,Binder,binding in a display sort
1,B1,not found
2,B2,not found
3,B3,binds (active)
4,B4,not found
5,B5,not found
6,B6,not found
7,B7,not found
8,B8,not found
9,B9,not found
10,B10,not found
11,B11,not found
12,B12,not found
13,B13,not found
14,B14,not found
15,B15,not found
16,B16,not found
17,B17,not found
18,B18,not found
19,B19,not found

row,Binder,binding in a display sort
1,B20,not found
2,B21,not found
3,B22,not found
4,B23,not found
5,B24,not found
6,B25,not found
7,B26,not found
8,B27,not found
9,B28,not found
10,B29,not found
11,B30,not found
12,B31,not found
13,B32,not found
14,B33,not found
15,B34,not found
16,B35,not found
17,B36,not found
18,B37,not found
19,B38,not found
